From PubChem
A selection: hits, their analogues and other compounds. The true share with any hit is near 22%.
CYP2C19 inhib = inhibitors of human CYP2C19 | 96,000 compounds, 21% hits | inhibition, % at 5 µM | P33261 | AID 778 | CYP2C19 Supersomes, luciferin-H EGE luminescence, 30 min;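 active = CYP2C19 inhibition above a set limit at 5 µM in the primary screen, cut at about 50% in these data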;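 also: plate controls were negative control wells for no effect and 2.5 mM tranylcypromine positive control for full effect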
CYP2C9 inhib = blocks human cytochrome P450 2C9 | P11712 | CYP2C9 Supersomes, luciferin-H conversion, luminescence | inhibition, % at 5 µM | 96,000 compounds, 20% hits | AID 777;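 active = blocking of liver enzyme CYP2C9 beyond about 50% at 5 µM, limit read from the data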
Target sequence (P11712 whole entry, looked up): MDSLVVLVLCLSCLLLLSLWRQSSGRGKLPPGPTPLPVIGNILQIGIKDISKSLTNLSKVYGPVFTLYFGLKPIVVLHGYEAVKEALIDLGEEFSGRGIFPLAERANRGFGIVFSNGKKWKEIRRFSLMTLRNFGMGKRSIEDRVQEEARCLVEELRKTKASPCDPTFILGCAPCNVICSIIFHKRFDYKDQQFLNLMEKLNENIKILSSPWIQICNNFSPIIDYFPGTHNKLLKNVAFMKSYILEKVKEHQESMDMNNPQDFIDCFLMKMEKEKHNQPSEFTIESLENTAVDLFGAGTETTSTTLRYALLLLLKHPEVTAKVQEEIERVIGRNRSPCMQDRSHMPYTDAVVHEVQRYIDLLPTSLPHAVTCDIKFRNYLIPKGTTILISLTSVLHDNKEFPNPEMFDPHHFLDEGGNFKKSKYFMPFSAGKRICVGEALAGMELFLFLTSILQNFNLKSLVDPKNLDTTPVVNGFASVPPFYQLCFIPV
CYP2C19 act = cytochrome P450 2C19 (human) activation. P33261. recombinant CYP2C19, luciferin-H EGE luminescence; active compounds read high; 0 = fully inhibited enzyme, 1 = untreated enzyme. activation factor at 5 µM. 96,000 tested, under 10 active;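 active = activation factor of at least 2 at 5 µM in the primary screen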;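 also: 0 = wells with 2.5 mM tranylcypromine and 1 = vehicle-only wells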
CYP2C9 activ = CYP2C9 (human) activation; recombinant CYP2C9, luciferin-H conversion, luminescence; active compounds read high; factor 1 = untreated enzyme, 0 = blocked; P11712; AID 1024; activation factor at 5 µM; 96,000 compounds, 1.4% hits;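 active = activation factor of 2 or more for CYP2C9 at a 5 µM dose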;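 also: 0 = sulfaphenazole-blocked wells and 1 = vehicle-only wells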
Measles CPE = protection of cells from measles virus; Measles virus-infected cells, CPE protection, absorbance; protection (pct of control), % at 4 µM; 140,000 compounds, 1.5% hits; AID 841; in the data active = protection mostly above about 24%, no sharp cut-off; inactive = mostly below about 26%
* = called active by the depositor; · = not tested or not shown.

SMILES | CYP2C19 inhib | CYP2C9 inhib | CYP2C19 act | CYP2C9 activ | Measles CPE
COc1cccc(-c2nnc(SCc3ccc(C#N)cc3)n2Cc2ccco2)c1 | 91* | 95* | 0.1 | 0.1 | 5
CC(=O)Nc1ccc(NC(=O)C(C)OC(=O)C2(c3ccc(Cl)cc3)CCCC2)cc1 (stereo not drawn) | · | · | · | · | 8
O=C(c1ccccc1)c1nc2ccccc2n(CCCn2c(=O)c(C(=O)c3ccccc3)nc3ccccc32)c1=O | 74* | 97* | 0.3 | 0 | 12
Cc1ccc(CNC(=O)C2CCN(S(=O)(=O)c3cccs3)CC2)o1 | · | · | · | · | 8
O=[N+]([O-])c1cc(S(=O)(=O)N2CCCC2)ccc1N/N=C/c1cccnc1 | · | · | · | · | 10
COC(=O)c1ccc(C)c(NC(=O)CN2C(=O)c3ccccc3S2(=O)=O)c1 | 30 | 83* | 0.7 | 0.2 | 5
Cc1occc1C(=O)OCC(=O)Nc1ccc(F)cc1 | 86* | 32 | 0.1 | 0.7 | 22
O=C(O)CSc1nnnn1-c1ccc2c(c1)OCCO2 | -18 | 4 | 1.2 | 1 | 6
Cc1ccc(CN2CCNC2=O)cc1 | 3 | 12 | 1 | 0.9 | 10
N[C@@H](Cc1ccccc1)c1nnc(SCc2ccccc2Cl)o1 | 79* | 36 | 0.2 | 0.6 | 6
Cn1c(=O)c2c(nc(CN3CCN(C(=O)c4ccco4)CC3)n2Cc2ccc(Cl)cc2)n(C)c1=O | 12 | 23 | 0.9 | 0.8 | 11
CC1=C(C(=O)NC2CCCCC2C)C2(CCC(C)CC2)OC1=O (stereo not drawn) | 91* | 48 | 0.1 | 0.5 | 7
CCCCOc1ccc(CNC(=S)N/N=C/c2ccc(OC)c(OC)c2)cc1 | 8 | 60* | 0.9 | 0.4 | 6
O=C(Nc1ccc(S(=O)(=O)N2CCOCC2)cc1)c1ccc(CN2CCc3ccccc3C2)cc1 | 23 | 55* | 0.8 | 0.4 | 11
CCn1c2ccccc2c2cc(NC(=O)COC(=O)Cc3cn4ccsc4n3)ccc21 | 90* | -78 | 0.1 | 1.8 | 6
Cc1ccc(C)c2[nH]c(=O)c(CN(Cc3ccco3)C(=O)Nc3ccccc3)cc12 | 26 | 40 | 0.7 | 0.6 | 18
CCCN(CCC)C(=S)NC(=O)c1ccc(-c2ccccc2)cc1 | -9 | 9 | 1.1 | 0.9 | 33
C=CCN1C=CC(=C/C=C(/C#N)C(=O)OCC)C=C1 | · | · | · | · | 34
Cc1ccccc1NC(=O)C1CCCN1S(=O)(=O)c1cccc2cccnc12 (stereo not drawn) | 67* | 96* | 0.3 | 0 | 12
COc1ccc(-c2nc(C#N)c(N3CCOCC3)o2)cc1OC | 21 | -12 | 0.8 | 1.1 | 29
CC1(C)Oc2ccc(C#N)cc2[C@@H](N2CCCC2=O)[C@@H]1O | · | · | · | · | 14
Cc1ccccc1-c1nnn(CC(=O)N2CCN(S(=O)(=O)c3ccc(Cl)cc3)CC2)n1 | 62* | 20 | 0.4 | 0.8 | 5
O=C(NCc1ccccc1)N1CCC(n2cnc3cc(F)ccc32)CC1 | -2 | 11 | 1 | 0.9 | 6
CC(=O)c1ccc(N2CCN(c3ccc(S(=O)(=O)N4CCN(C)CC4)cn3)CC2)cc1 | -10 | 4 | 1.1 | 1 | 2
C=CCn1c(CSc2nc3ccccc3s2)n[nH]c1=S | 50* | 0 | 0.5 | 1 | 6
SMILES | CYP2C19 inhib | CYP2C9 inhib | CYP2C19 act | CYP2C9 activ | Measles CPE
NC1C2CN(c3nc4c(cc3F)c(=O)c(C(=O)O)cn4-c3ccc(F)cc3F)CC12 (stereo not drawn) | 6 | 4 | 0.9 | 1 | 7
Cc1ccc(S(=O)(=O)Cc2ccc(C(=O)N3CCCCCC3)o2)cc1 | 31 | 28 | 0.7 | 0.7 | 7
O=S(=O)(Nc1ccc(S(=O)(=O)Nc2ccccc2)cc1)c1ccccc1 | 28 | 89* | 0.7 | 0.1 | 4
COc1cc(-c2nc3ccc4ccccc4c3c3c2CCC3)cc(OC)c1OC | 8 | 8 | 0.9 | 0.9 | 5
O=C(c1cc(-c2cccc(O)c2)on1)N1CCOCC1 | 59* | -17 | 0.4 | 1.2 | 3
Cc1ccccc1N(CC(=O)Nc1ccccc1C(=O)O)S(C)(=O)=O | -6 | 89* | 1.1 | 0.1 | 26
CC1(C)Cc2ccccc2-c2nnc(SCC(=O)N3CCN(c4ccccc4)CC3)n21 | 80* | 62* | 0.2 | 0.4 | 4
CCCOc1ccc(-c2nnc(-c3ccncc3)o2)cc1 | 99* | 89* | 0 | 0.1 | 3
CCOC(=O)c1[nH]c2ccc(C)cc2c1NC(=O)CN1CCCCC1 | 60* | 30 | 0.4 | 0.7 | 14
CCCN1C(=O)/C(=N\OCC(=O)Nc2ccc(C(C)C)cc2)c2ccccc21 | · | · | · | · | 5
COc1ccc(C(O)P(=O)(OC2CCCCC2)c2ccc(N(C)C)cc2)cc1OC (stereo not drawn) | 56* | 2 | 0.4 | 1 | 12
Cc1cc(C)c(S(=O)(=O)N(CC(=O)N2CCOCC2)C2CCCCC2)c(C)c1 | 37 | 75* | 0.6 | 0.3 | 9
COc1ccc(OC)c2c(C)cc(NCCN3CCOCC3)nc12 | 9 | -6 | 0.9 | 1.1 | 5
CC(=O)Nc1ccc(S(=O)(=O)NCc2ccc(C(=O)NC(C)c3ccccc3)cc2)cc1 (stereo not drawn) | 26 | 91* | 0.7 | 0.1 | 24
CCCCCCCC(=O)NNC(=O)CC(=O)Nc1ccccc1C(=O)O | · | · | · | · | 6
CCN1CCN(C(=O)c2ccc(Cn3c(=O)[nH]c4cc(OC)c(OC)cc4c3=O)cc2)CC1 | -4 | -10 | 1 | 1.1 | 6
Cc1ccc(NC(=O)CN2CCN(c3ccccn3)CC2)c(Cl)c1 | 55* | 86* | 0.5 | 0.1 | 22
N#Cc1ccc(NC(=O)C2CC(c3ccc(F)cc3)=NO2)cc1 (stereo not drawn) | 8 | 9 | 0.9 | 0.9 | 0
O=C(NC1CCCCCC1)C1CCC(CNS(=O)(=O)c2ccc(Br)s2)CC1 (stereo not drawn) | · | · | · | · | 3
COc1ccc(-c2nc(C#N)c(NC(C)c3ccccc3)o2)cc1OC (stereo not drawn) | 40 | 53* | 0.6 | 0.5 | 3
COc1ccc(NS(=O)(=O)c2cccc(C(=O)O)c2)cc1 | 19 | -20 | 0.8 | 1.2 | 10
CCN(Cc1ccccc1)C(=O)Cn1c(=O)n(CC(=O)NCc2ccco2)c(=O)c2sccc21 | 15 | 82* | 0.9 | 0.2 | 7
O=C(Nc1ccc2c(c1)OCCO2)C1CCN(S(=O)(=O)c2cccs2)CC1 | 67* | 58* | 0.3 | 0.4 | 18
CCOC(=O)N1CCC(NC(=O)C2CCCN(S(C)(=O)=O)C2)CC1 (stereo not drawn) | -3 | 0 | 1 | 1 | 7
O=C(NC1(C(F)(F)F)C(=O)Nc2c1c(=O)[nH]c(=O)n2-c1ccccc1)c1cccnc1 (stereo not drawn) | 12 | 14 | 0.9 | 0.9 | 32
O=C(N/N=C/c1ccc(O)cc1)c1csc2ccccc12 | 19 | -199 | 0.8 | 3* | 13
Cc1ccc(N(C(C)C(=O)Nc2ccc3c(c2)OCO3)S(C)(=O)=O)cc1 (stereo not drawn) | 67* | 43 | 0.3 | 0.6 | 4
COC(=O)c1ccc(-n2nnnc2SCC(=O)Nc2cc(OC)ccc2OC)cc1 | 14 | 11 | 0.9 | 0.9 | 7
C=CCn1c(SCC(=O)Nc2cccc(C)c2)nnc1-c1cnccn1 | 96* | 53* | 0 | 0.5 | 8
O=C(Nc1ccccc1)OC(CN1CCCCC1)C(F)(F)F (stereo not drawn) | 43 | 23 | 0.6 | 0.8 | 6
